An excerpt weighted towards active compounds, which were near 11% of everything screened.
HEK293 tox – kills HEK 293 cells | HEK 293 viability, ATP luminescence (CellTiter-Glo), 48-72 h | Potency, µM (titrated, usually from 115 µM), without a hit: at the highest dose activity change, negative = cytotoxicity, usual class: inhibitors | hit rate 6.6% among 94,000 | AID 1345083; further: nearly all actives have a fitted effect of over 60% in size
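Viability of HEK 293 cells, plated at 250 cells/well, was judged by cellular ATP after compound treatment for 48 or 72 hr. Luminescence was imaged 10 min after CellTiter-Glo addition at room temperature.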
FLuc inh – blocks purified firefly luciferase enzyme activity; purified P. pyralis luciferase, luminescence, biochemical; Potency, µM (titrated, usually from 115 µM), most hits filed as inhibitors; hit rate 2.5% among 76,000; AID 1347043; further: nearly all actives have a fitted effect of over 65% in size
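Purified 10nM P. pyralis luciferase with 10uM D-luciferin and 10uM ATP in 50mM Tris acetate pH 7.5, 10mM Mg acetate, 0.01% Tween-20, 0.05% BSA. qHTS titration; luminescence read by CCD imager.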
3T3 cytotox – kills NIH 3T3 cells; hit rate 4.3% among 94,000; AID 1345082; NIH 3T3 viability, CellTiter-Glo ATP luminescence, 48-72 h; Potency, µM (series often up to 96.7 µM), for the others: at the highest dose activity change, negative = cytotoxicity, most hits filed as inhibitors; further: nearly all actives have a fitted effect of over 55% in size
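Cytotoxicity was measured by CellTiter-Glo ATP luminescence after 48 or 72 h compound exposure at 37 °C. Mouse NIH 3T3 fibroblasts were seeded at 400 cells/well and dosed by 23 nL pin transfer.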
NPR1 antag – antagonists of human natriuretic peptide receptor Npr1; P16066; HEK293 hNpr1 GloSensor cGMP, ANP-stimulated luminescence; Potency, µM (series often up to 46.3 µM), inactives show top-dose activity change, negative = inhibition, most hits filed as inhibitors; hit rate 1.6% among 76,000; AID 1347048; calls by dose curve; further: nearly all actives have a fitted effect of over 60% in size
Target sequence (P16066 whole entry, looked up): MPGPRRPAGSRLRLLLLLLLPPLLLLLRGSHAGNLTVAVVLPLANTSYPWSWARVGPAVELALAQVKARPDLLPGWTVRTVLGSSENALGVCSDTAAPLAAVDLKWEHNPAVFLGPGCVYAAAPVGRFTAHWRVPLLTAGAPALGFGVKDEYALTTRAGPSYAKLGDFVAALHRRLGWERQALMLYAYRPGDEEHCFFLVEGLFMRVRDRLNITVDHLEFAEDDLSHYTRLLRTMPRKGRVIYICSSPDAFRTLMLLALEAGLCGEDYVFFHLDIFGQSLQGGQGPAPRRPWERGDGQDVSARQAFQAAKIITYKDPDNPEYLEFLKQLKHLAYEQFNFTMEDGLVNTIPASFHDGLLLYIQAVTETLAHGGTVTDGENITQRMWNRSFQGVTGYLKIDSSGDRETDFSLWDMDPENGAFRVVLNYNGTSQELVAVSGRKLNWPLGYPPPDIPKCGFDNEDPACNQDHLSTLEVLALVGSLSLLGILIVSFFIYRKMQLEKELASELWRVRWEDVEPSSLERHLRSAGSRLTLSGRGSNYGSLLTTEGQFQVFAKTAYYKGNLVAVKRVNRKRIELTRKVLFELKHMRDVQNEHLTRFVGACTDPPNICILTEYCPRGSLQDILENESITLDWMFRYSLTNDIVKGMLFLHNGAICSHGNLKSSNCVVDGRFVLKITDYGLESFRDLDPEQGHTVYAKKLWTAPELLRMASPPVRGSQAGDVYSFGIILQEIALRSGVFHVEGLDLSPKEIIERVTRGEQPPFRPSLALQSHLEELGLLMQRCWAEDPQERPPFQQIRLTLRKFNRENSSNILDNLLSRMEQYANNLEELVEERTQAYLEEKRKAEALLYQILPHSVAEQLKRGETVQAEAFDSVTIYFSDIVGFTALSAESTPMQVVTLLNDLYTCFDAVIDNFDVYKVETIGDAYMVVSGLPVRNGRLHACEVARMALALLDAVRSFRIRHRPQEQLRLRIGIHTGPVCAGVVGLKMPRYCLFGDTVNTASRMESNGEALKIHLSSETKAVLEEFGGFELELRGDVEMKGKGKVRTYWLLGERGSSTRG
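Compound pre-incubated 30 min at room temperature on GloSensor-loaded HEK293 cells stably carrying hNpr1 and the pGS-40F cGMP biosensor. Stimulation uses hNppA at 0.1 nM final; luminescence is taken at baseline and 20 min post-agonist.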
* hit, by the source's call; i = inactive; ? = inconclusive; . = no result shown; [ ] = dose if it differs, or a comment. Unless noted, the call rests on the fitted dose curve; in most records, active means well fitted curve in the direction sought with a large enough effect; inconclusive means small, poorly fitted or top-dose-only effect, or another doubt; inactive means no such curve, though single readings can be large; an effect the other way counts as inactive or inconclusive. On the % scale 0 is the no-effect control and ±100 the full control effect; potency means the concentration at half of the fitted maximal effect.

SMILES	HEK293 tox	FLuc inh	3T3 cytotox	NPR1 antag
CC[C@H]1CN2CC[C@H]1C[C@@H]2CNS(=O)(=O)c1ccc(C)cc1	-8%[172 µM]	i	-11%[174 µM]	2%[70.6 µM]
Cc1nc(-c2ccccc2Br)cc([C@H]2CN3CC[C@H]2C[C@@H]3CNC(=O)NC(C)C)n1	79µM*	i	?	-1%
COc1ccc(NC(=O)OC[C@H]2C[C@@H]3CCN2C[C@@H]3c2cc(C3CCCC3)nc(-c3ccncc3)n2)cc1	14µM*	i	?	?
COc1cc2c(cc1OCc1ccccc1)NC(=O)C21CCN(C(C)=O)CC1	?	?	40µM*	-3%[70.6 µM]
COc1cc2c(cc1Oc1ccccc1)NC(=O)C21CCN(Cc2ccccn2)CC1	56µM*	i	?	-17%[70.6 µM]
COc1cc2c(cc1Oc1ccccc1)NC(=O)C21CCN(C(=O)c2cccc(O)c2)CC1	45µM*	i	?	-17%
COc1cc2c(cc1OCC1CC1)NC(=O)C21CCN(Cc2cccc(O)c2)CC1	89µM*	?	?	-9%[70.6 µM]
COCc1nc(C2CC(N)C2)cc(N2CCCN3CCC[C@H]3C2)n1 (some centres not stated)	i	i	i	1%
COc1cc2c(cc1-c1cnn(C)c1)NC(=O)C21CCN(C(C)=O)CC1	2%[172 µM]	i	32µM*	2%[70.6 µM]
O=C1NC2(CCCN(Cc3ccccn3)C2)COc2ccccc21 (configuration not stated)	?	i	-85%[138 µM]	?
O=C1NC2(CCN(Cc3ccncc3)C2)Oc2ccccc21 (configuration not stated)	-13%[172 µM]	i	-19%[138 µM]	0%[70.6 µM]
CN(C)C1CNC1	i	.	i	.
O=S(=O)(NC[C@H]1C[C@@H]2CCN1C[C@@H]2CN1CCCCC1)c1ccccc1	?	i	-16%[174 µM]	8%[70.6 µM]
COc1ccc(C(=O)NC[C@H]2C[C@@H]3CCN2C[C@@H]3c2cc(-c3ccc(N(C)C)cc3)nc(C)n2)cc1	25µM*	i	40µM*	-6%
CCS(=O)(=O)N1[C@H]2CC[C@@H]1c1cnc(-c3ccc(F)cc3)nc1C2	40µM*	i	-30%	?
O=[N+]([O-])c1ccc(Cl)nc1N1CC2CCC(C1)N2CC(F)(F)F	40µM*	.	?	.
CCN1CCCCC12Cc1ccccc1CN(C(=O)Cc1ccccc1)C2 (configuration not stated)	-12%	.	3%	.
O=C(Cc1cccc(Cl)c1)N1[C@H]2CC[C@@H]1c1cnc(-c3ccccc3)nc1C2	?	i	?	4%
CO[C@@H]1CNC2Cc3c(oc4ccccc34)C1C2 (some centres not stated)	?	.	-20%	.
CC(C)NC(=O)OC[C@H]1C[C@@H]2CCN1C[C@@H]2c1cc(C2CCCC2)nc(-c2ccncc2)n1	22µM*	i	28µM*	-23%
COc1ccccc1-c1cc([C@H]2CN3CC[C@H]2C[C@@H]3CNS(=O)(=O)c2ccccc2)n(C)n1	?	i	32µM*	1%
Cc1nc(-c2ccccc2)cc([C@H]2CN3CC[C@H]2C[C@@H]3CN(Cc2ccco2)Cc2ccco2)n1	?	i	22µM*	-16%
Cc1ccnc(N2CC3CCC(C2)N3CC(F)(F)F)c1[N+](=O)[O-]	?	.	-19%	.
CCC(CC)c1cc([C@H]2CN3CC[C@H]2C[C@@H]3COC(=O)Nc2ccc(C(C)(C)C)cc2)nc(-c2ccncc2)n1	7.1µM*	?	5µM*	-24%
COc1cc2c(cc1OCc1ccncc1)NC(=O)C21CCN(Cc2ccccc2)CC1	100µM*	i	79µM*	-27%[70.6 µM]
SMILES	HEK293 tox	FLuc inh	3T3 cytotox	NPR1 antag
CN1CCN(C(=O)Cc2c[nH]c3ncc(-c4ccc(F)c(Cl)c4)cc23)CC1	79µM*	i	28µM*	-16%[70.6 µM]
Cc1ccc(S(=O)(=O)NC[C@H]2C[C@@H]3CCN2C[C@@H]3CN2CCN(c3ccccn3)CC2)cc1	-19%	i	-25%	-6%
Cc1noc(C)c1Cc1ccc(C(=O)N2[C@H]3CC[C@@H]2c2cnc(-c4ccccc4)nc2C3)o1	40µM*	i	?	?
CC(=O)c1ccc(NC(=O)NC[C@H]2C[C@@H]3CCN2C[C@@H]3CN2CCSCC2)cc1	-17%[172 µM]	i	?	-6%[70.6 µM]
COc1cc2c(cc1OCc1ccccc1)NC(=O)C21CCN(Cc2nccn2C)CC1	?	?	?	4%[70.6 µM]
CCC(CC)c1cc([C@H]2CN3CC[C@H]2C[C@@H]3CNC(C)=O)nc(-c2ccncc2)n1	100µM*	i	45µM*	?
CCOC(=O)[C@H]1CN(C(=O)C2CCCC2)[C@]2(C)C(=O)Nc3ccccc3[C@H]12	?	.	-17%[46.1 µM]	.
CC(C)CCN1CCC2(CNS(=O)(=O)c3cccnc3O2)C1 (configuration not stated)	1%	.	i	.
O=[S+]1([O-])NC2(CCN(Cc3ccccc3)C2)COc2ccncc21 (configuration not stated)	-9%	.	-9%	.
O=C(c1ccc2c(c1)OCO2)N1[C@H]2CC[C@@H]1c1cnc(-c3ccc(F)cc3)nc1C2	45µM*	i	?	-11%
COc1cc2c(cc1OC1CCCC1)NC(=O)C21CCN(c2cc(NC3CC3)ncn2)CC1	?	i	?	-13%
Cc1nc(-c2cccs2)cc([C@H]2CN3CC[C@H]2C[C@@H]3CNC(=O)Nc2cccc(C(F)(F)F)c2)n1	25µM*	i	25µM*	4%
CCN(CC)C[C@H]1CN2CC[C@H]1C[C@@H]2CNS(=O)(=O)c1ccc(Cl)cc1	?	i	71µM*	2%[70.6 µM]
CC[C@H]1CN2CC[C@H]1C[C@@H]2COC(=O)Nc1ccc(C(C)(C)C)cc1	40µM*	?	40µM*	6%[70.6 µM]
CC(C)(C)c1ccc(-c2cn(C[C@H]3CC4CCN3C[C@@H]4C(=O)NCc3ccccc3)nn2)cc1 (some centres not stated)	?	i	?	6%
C#CCN1C(=O)[C@@H]2[C@H](c3ccccc31)[C@@H](C(=O)OCC)[C@@H](c1ccccc1)N2C(=O)c1ccco1	32µM*	.	?	.
Cc1nc(C)c(C(=O)N2[C@H]3CC[C@@H]2c2cnc(-c4ccc(F)cc4)nc2C3)s1	?	?	-21%	16µM*
COc1ccccc1-c1cc([C@H]2CN3CC[C@H]2C[C@@H]3COC(=O)Nc2ccccc2)nc(C)n1	?	i	?	-1%
COc1ccc(NC(=O)OC[C@H]2C[C@@H]3CCN2C[C@@H]3c2cc(-c3ccc(N(C)C)cc3)nc(C)n2)cc1	18µM*	i	16µM*	-14%
O=C(c1cccs1)N1C[C@@H]2C[C@H](C1)c1c(-c3ccc(Cl)cc3)ccc(=O)n1C2	-18%[172 µM]	i	-6%[174 µM]	6%[70.6 µM]

Source: PubChem (National Center for Advancing Translational Sciences (NCATS))
